Data reported in PubChem BioAssay AID1159580 (chemical genetic matrix, 2015).
“And” between values parts separate entries of the source, which are not always exact repeats. Equal entries are not always repeated. About 2,000 (36%) of roughly 5,500 compounds were called active. Not shown: some 18% with an inconclusive outcome. No stated cut-off is given here; in the data, active means normalized growth mostly below about 0.91 (no sharp cut-off); inconclusive means no clear call, values can overlap the other calls; inactive means mostly above about 0.92. The list shows a part of the results.

Assay: chemical genetic growth profiling, strain panel (AID 1159580);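 further: tested at 20 µM; growth read once vehicle control cultures reached saturation at 30 °C; 1 = growth at the plate median or of vehicle wells; lower values mean less growth of the strain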
Settings: S. cerevisiae deletion strains, growth OD

Measured: normalized growth

CNC(C)C(O)c1ccccc1 (stereo not drawn)
inactive: locus YAL013W, strain DEP1, active compounds read low 1 | locus YAL021C, strain ccr4, active compounds read low 1.02 | locus YAL026C, strain drs2, active compounds read low 0.997 | locus YAL030W, strain snc1, active compounds read low 1.01 | locus YBL061C, strain skt5, active compounds read low 1 | locus YBR009C, strain hhf1, active compounds read low 0.993 | locus YBR021W, strain FUR4, active compounds read low 1.01 | locus YBR023C, strain chs3, active compounds read low 1.01 | locus YBR171W, strain sec66, active compounds read low 1.02 | locus YBR229C, strain ROT2, active compounds read low 1 | locus YBR231C, strain swc5, active compounds read low 1.02 | locus YBR279W, strain paf1, active compounds read low 1.01 | locus YCL011C, strain gbp2, active compounds read low 1.01 | locus YCL016C, strain dcc1, active compounds read low 1 | locus YCL029C, strain bik1, active compounds read low 1.02 | locus YCL061C, strain MRC1, active compounds read low 1.02 | locus YCL069W, strain vba3, active compounds read low 1.02 | locus YCR088W, strain abp1, active compounds read low 1.02 | locus YDL005C, strain med2, active compounds read low 1.02 | locus YDL035C, strain GPR1, active compounds read low 1.01 | locus YDL040C, strain nat1, active compounds read low 1.01 | locus YDL074C, strain BRE1, active compounds read low 1.02 | locus YDL101C, strain DUN1, active compounds read low 1 | locus YDL134C, strain PPH21, active compounds read low 1.01 | locus YDL185W, strain tfp1, active compounds read low 1.01 | locus YDL192W, strain arf1, active compounds read low 1.03 | locus YDR001C, strain nth1, active compounds read low 1.01 | locus YDR069C, strain doa4, active compounds read low 1.02 | locus YDR101C, strain arx1, active compounds read low 1.03 | locus YDR137W, strain rgp1, active compounds read low 1.03 | locus YDR150W, strain NUM1, active compounds read low 1 | locus YDR159W, strain sac3, active compounds read low 0.99 | locus YDR162C, strain NBP2, active compounds read low 1 | locus YDR195W, strain ref2 0.995 | locus YDR297W, strain sur2, active compounds read low 1.01 | locus YDR318W, strain mcm21, active compounds read low 1.02 | locus YDR334W, strain swr1, active compounds read low 1.02 | locus YDR335W, strain msn5, active compounds read low 1.01 | locus YDR388W, active compounds read low 1.02 | locus YDR392W, strain spt3, active compounds read low 1 | locus YDR502C, strain sam2, active compounds read low 1.02 | locus YEL003W, strain gim4, active compounds read low 1.02 | locus YEL037C, strain rad23, active compounds read low 1.01 | locus YEL061C, strain CIN8 (second series), active compounds read low 1.02 | locus YEL061C, strain CIN8, active compounds read low 1 | locus YER015W, strain faa2, active compounds read low 1.02 | locus YER016W, strain bim1, active compounds read low 1.01 | locus YER110C, active compounds read low 1.04 | locus YER111C, strain swi4, active compounds read low 1.01 | locus YER155C, strain BEM2 (second series), active compounds read low 1.02 | locus YER155C, strain BEM2, active compounds read low 1 | locus YER167W, strain BCK2, active compounds read low 1 | locus YFR010W, strain ubp6, active compounds read low 1.03 | locus YGL078C, strain dbp3, active compounds read low 1.03 | locus YGL086W, strain mad1, active compounds read low 1 | locus YGL167C, strain pmr1, active compounds read low 1.02 | locus YGL173C, strain kem1, active compounds read low 1.01 | locus YGL227W, strain vid30, active compounds read low 1.01 | locus YGL240W, strain doc1, active compounds read low 1.04 | locus YGL248W, strain PDE1, active compounds read low 1.01 | locus YGL253W, strain hxk2, active compounds read low 1.01 | locus YGR078C, strain PAC10, active compounds read low 1.01 | locus YGR135W, strain pre9, active compounds read low 1.03 | locus YGR252W, strain gcn5, active compounds read low 1.01 | locus YHR013C, strain ard1, active compounds read low 1.02 | locus YHR027C, strain rpn1, active compounds read low 1.02 | locus YHR030C, strain SLT2, active compounds read low 1 and 1.02 | locus YHR079C, strain IRE1 (second series), active compounds read low 1.02 | locus YHR079C, strain IRE1, active compounds read low 1.04 | locus YHR094C, strain hxt1, active compounds read low 1.03 | locus YHR129C, strain ARP1, active compounds read low 1 | locus YHR142W, strain chs7, active compounds read low 1.02 | locus YHR200W, strain rpn10, active compounds read low 1.02 | locus YIL066C, strain RNR3, active compounds read low 1 | locus YIL073C, strain SPO22, active compounds read low 1.06 | locus YIL125W, strain kgd1, active compounds read low 1.02 | locus YIR030C, strain dcg1, active compounds read low 1.02 | locus YJL092W, strain hpr5, active compounds read low 1.01 | locus YJL095W, strain BCK1 (second series), active compounds read low 1.01 | locus YJL095W, strain BCK1, active compounds read low 0.99 and 0.983 | locus YJL115W, strain asf1, active compounds read low 1.03 | locus YJL129C, strain trk1, active compounds read low 1.03 | locus YJL134W, strain LCB3, active compounds read low 1 | locus YJL154C, strain vps35, active compounds read low 1.01 | locus YJL164C, strain tpk1, active compounds read low 1.01 | locus YJL166W, strain qcr8, active compounds read low 1.03 | locus YJL168C, strain set2, active compounds read low 1.02 | locus YJL187C, strain SWE1 (second series), active compounds read low 1
